# D1 PAM: enhances dopamine response at the human D1 receptor; HEK293 TREx D1 cells, calcium flux, dopamine EC20 potentiation; hit rate 0.036% among 360,000; potentiation, % at 10 µM; AID 504651; in the data active = potentiation above about 30%
# D1 antag: antagonists of human D1 dopamine receptor; P21728; HEK293 TREx D1 cells, calcium flux, dopamine EC80; active compounds read low; activity change, negative = inhibition, % at 10 µM; hit rate 3.2% among 360,000; AID 504652; in the data active = activity change below about -30%
#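 Calcium flux readout: force-coupled, inducible Hek293 Trex D1 line, cells induced overnight at 30 C with tetracycline, dye-loaded 30–90 min at RT. Antagonism scored against EC80 dopamine challenge given 180 s after compound.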
# D1 agonist: agonists of human D1 dopamine receptor. activation, % at 2 µM. P21728. hit rate 1% among 360,000. HEK293 T-REx D1 cells, calcium flux, agonist mode; in the data active = activation above about 30%
#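 Inducible HEK293 T-REx D1 cells, force-coupled to calcium signalling, were plated at 4000 cells/well with tetracycline and held overnight at 30 C. After no-wash calcium dye loading, compound-evoked calcium rise over 180 s flagged agonists.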
# DRD3 agonist: D3 dopamine receptor (human) agonism. P35462. max activation, %. hit rate 0.58% among 410,000. D3R DiscoveRx beta-arrestin cells, luminescence, 90 min. AID 652048; in the data active = max activation above about 30%
# Target sequence (P35462 whole entry, looked up): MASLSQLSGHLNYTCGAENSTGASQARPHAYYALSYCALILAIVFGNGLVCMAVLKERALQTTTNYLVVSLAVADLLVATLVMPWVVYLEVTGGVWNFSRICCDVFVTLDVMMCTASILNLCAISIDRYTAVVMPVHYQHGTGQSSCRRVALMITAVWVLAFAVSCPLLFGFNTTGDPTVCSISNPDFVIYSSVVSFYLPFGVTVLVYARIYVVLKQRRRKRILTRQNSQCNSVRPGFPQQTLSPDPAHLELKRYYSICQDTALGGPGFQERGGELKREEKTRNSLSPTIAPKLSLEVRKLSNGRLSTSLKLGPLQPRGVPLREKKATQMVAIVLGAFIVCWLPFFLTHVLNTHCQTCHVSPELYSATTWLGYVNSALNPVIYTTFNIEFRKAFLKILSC
#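 Agonist-mode cell screen: cells plated at 1500/well and incubated overnight at 37 °C, then exposed to library compounds for 90 min at 37 °C. Detection reagent was added for 30–60 min at room temperature, and luminescence was read.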
# D3 antag: antagonists of human D3 dopamine receptor; D3R cells, DiscoveRx beta-arrestin luminescence, antagonist mode; active compounds read low; hit rate 2.5% among 360,000; max response, negative = inhibition, %; in the data active = max response below about -50%; inconclusive = no clear call, values can overlap the other calls
#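 Cells expressing the human receptor were seeded at 1500 cells/well, incubated overnight at 37 degrees C in 5% CO2, then exposed to library compounds with dopamine controls for 90 minutes at 37 degrees C before luminescent detection.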
# Hits are given with their value; - = inactive; ? = inconclusive; . = no result shown; ! = a repeat was not active. Hits are enriched below; roughly 6% of the tested compounds scored in any of these assays.
SMILES,D1 PAM,D1 antag,D1 agonist,DRD3 agonist,D3 antag
COc1ccc(-c2noc(N(c3cccc(Cl)c3)c3nc(-c4ccc(OC)c(OC)c4)no3)n2)cc1OC,-,-,-,-,.
CCCN1C(=O)/C(=C/c2c(NCCCOCC)nc3c(C)cccn3c2=O)SC1=S,-,-,-,-,-
Cc1ccc(C(CNC(=O)Nc2ccc(Cl)cc2)N2CCN(C)CC2)cc1 (centres undefined),-,-44,-,-,-
Cc1ccc(NS(=O)(=O)c2ccc3[nH]c(=O)oc3c2)cc1Cl,-,-,-,-,-
CCCCCCSc1ccc(-c2nc3ccccn3c2NCCCC)cc1,-,-,-,81.9,-
COc1cc(C2CC(=O)Nc3c2c(=O)[nH]c2nc4ccccc4n32)ccc1O (centres undefined),-,-48.8,-,-,.
Cc1ccc(CNC(=O)C2CCC(CNS(=O)(=O)c3ccc4c(c3)CCCC(=O)N4)CC2)cc1 (centres undefined),-,-,-,-,.
O=C(Nc1nc(-c2ccccn2)cs1)c1ccc(F)c(S(=O)(=O)N2CCOCC2)c1,-,-,-,-,-
CC(C)(C)c1ccc(OC(=O)c2cccnc2)cc1,-,-,42,-,-
Cc1cc(C)n(-c2ccc(C(=O)Nc3cc(S(=O)(=O)N(C)C)ccc3Cl)cc2)n1,-,-30,-,-,-
Cc1cc(C)n(S(=O)(=O)c2cc(C)c(C)cc2C)n1,-,-31,-,-,-
CC(C)(C)c1ccc(/C=C2\Oc3cc(O)ccc3C2=O)cc1,-,-46,-,-,-
CS(=O)(=O)Nc1ccc(C2=NN(C(=O)c3cccc(F)c3)C(c3cccs3)C2)cc1 (centres undefined),-,-,-,-,-
COc1cc(Cl)c(C)cc1NS(=O)(=O)c1c(C)nc2sccn2c1=O,-,-44.5,-,-,.
S=C(NCc1ccc(Cl)cc1)NC1CCN(Cc2ccccc2)CC1,-,.,-,-,-66
Cc1cc(OCC(=O)Nc2ccc(C(=O)OC3CCCCC3)cc2)ccc1Cl,-,-,-,-,.
COC(=O)C[C@H]1c2cc(C(F)(F)F)ccc2S(=O)(=O)N1Cc1ccc(OC)cc1,.,.,.,48.4,-
CCOC(=O)c1c(C)[nH]c(C(=O)OCc2csc(CC(=O)Nc3ccccc3C)n2)c1C,-,-,-,36,-
COc1ccccc1C(=O)Nc1ccccc1SC(=O)c1ccccc1OC,-,-,-,-,-57
O=C(Nn1c(O)c(C=C2N=c3ccccc3=N2)sc1=S)c1ccccc1Cl,-,-,-,-,-55
CCOc1ccc(NC(=O)Cn2cnc3sc(C)c(S(=O)(=O)N4CCN(c5ccccc5OC)CC4)c3c2=O)cc1,-,-,-,-,.
COc1ccc(CNC(=O)c2cc3cc(OC)ccc3oc2=O)cc1,-,-,-,-,-
Cc1ccc(C(=O)Nc2ccc(N3CCOCC3)cc2N2CCOCC2)cc1,-,-69,-,-,-
CCc1ccc(NS(=O)(=O)c2c(-c3ccccc3)csc2C(=O)OC)cc1,-,-,-,-,.
CC(C)(C)OC(=O)N[C@@H](Cc1ccccc1)c1nnc(S(=O)(=O)Cc2ccccc2)o1,-,-47.5,-,.,.
SMILES,D1 PAM,D1 antag,D1 agonist,DRD3 agonist,D3 antag
Cc1[nH]c(C(=O)O)c(C)c1C(=O)OC(C)C,-,-53,-,-,-
COc1ccc(/C=C/C(=O)OCCC(C)C)cc1,.,.,.,-,.
Cc1ccc(C)c(S(=O)(=O)Nc2cc(SCC(=O)O)c(O)c3ccccc23)c1,-,-,-,-,?
CCOC(=O)CC(=O)CSc1nc(-c2cccnc2)ccc1C#N,-,-,34,-,-
Cc1cc(-c2csc(NC(=O)C3=COCCO3)n2)c(C)n1C,-,-,-,-,-
Nc1ccc(C#Cc2ccc3sc4ccccc4c(=O)c3c2)cc1,.,.,.,44,-
CCOC(=O)c1c(C)[nH]sc1=S,-,-,-,-,?
COc1cccc2cc(C(=O)NCCc3ccccc3)oc12,-,-34,57,-,-
Fc1ccccc1OCCCCCCN1CCCC1,-,-,-,-,-
CC(CCC(C)C(C)(C)C)[C@@H]1CC[C@H]2C3C[C@H](OS(O)(=S)=S)[C@H]4C[C@H](OS(O)(=S)=S)[C@@H](OS(O)(=S)=S)C[C@]4(C)[C@H]3CC[C@]12C (some centres undefined) (tested in a mixture with another compound),.,.,.,-,-83.0

# Screens: PubChem BioAssay, National Center for Advancing Translational Sciences (NCATS)
